Compound activity as filed in PubChem.
Rows were chosen to be rich in hits. Some 6.9% of all compounds tested hit in one or more screens of this group.
KB-3-1 tox = qHTS assay for MDR1-selective chemotherapeutics: Primary screen using the parental adenocarcinoma cell KB-3-1; KB-3-1 viability, CellTiter-Glo ATP luminescence, 72 h; Potency, µM (doses to about 46.1 µM), actives largely listed as cytotoxic; 1.4% of 400,000 active; further: potency means the concentration at half of the fitted maximal effect; on the % scale 0 is the no-effect control and ±100 the full control effect; nearly all actives have a fitted effect of over 60% in size
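Cells are dispensed, compounds pinned in, plates held at 37 °C for 72 h, then CellTiter-Glo is added and luminescence read after 10 minutes. Cell line: parental KB-3-1 in phenol-red-free DMEM, 10% FBS.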
KB-V1 MDR tox = qHTS assay for MDR1-selective chemotherapeutics: Primary screen using the drug-selected MDR subline cells KB-V1; KB-V1 MDR cells viability, CellTiter-Glo, 72 h; Potency, µM (top dose mostly 46.1 µM), most hits filed as cytotoxic; 3.4% of 400,000 active; AID 1347076, 2019; further: potency means the concentration at half of the fitted maximal effect; on the % scale 0 is the no-effect control and ±100 the full control effect; nearly all actives have a fitted effect of over 60% in size
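qHTS viability screen in drug-selected KB-V1 MDR cells: 72 h compound treatment at 37 degrees C, ATP luminescence end point.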
MCF10A rerep = A quantitative high throughput screen for small molecules that induce DNA re-replication in MCF 10a normal breast cells; MCF 10A DNA re-replication, Hoechst nuclear intensity, 48 h; Potency, µM (titrated, usually from 46.1 µM), inactives show at the highest dose activity, positive = re-replication, most hits filed as activators; 2.9% of 350,000 active; AID 624296, 2012; further: potency means the concentration at half of the fitted maximal effect; % of control where 0% means no effect; nearly all actives have a fitted effect of over 50% in size
SW480 rereplic = A quantitative high throughput screen for small molecules that induce DNA re-replication in SW480 colon adenocarcinoma cells; SW480 DNA re-replication, Hoechst DNA content imaging, 48 h; Potency, µM (top dose mostly 46.1 µM), for inactives: at the top dose re-replication activation, most hits filed as activators; 1.8% of 340,000 active; AID 624297, 2012; further: potency means the concentration at half of the fitted maximal effect; % of control where 0% means no effect; nearly all actives have a fitted effect of over 55% in size
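Image-based read-out: total Hoechst fluorescence of nuclei (405 nm excitation, 500-530 nm emission), with hits raising the fraction of high-intensity nuclei. SW480 colon cells incubated 48 hr with compounds at 37 C.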
Giardia kill = Small Molecules that selectively kill Giardia lamblia: qHTS; 0.15% of 340,000 active; Giardia lamblia trophozoite viability; activity change, % at 7.66 µM, hits read low; in the data active means activity change below about -80%; inconclusive means between about -30% and that limit;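 further: parasites exposed to compound for two days anaerobically before the ATP read; on the % scale 0 is the no-effect control and ±100 the full control effect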
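Trophozoites 100 cells/well + cpd; 48 hrs, 37 deg C, anaerobic. ATPLite 1-Step added, 15-30 min RT, luminescence read (ATP-based viability).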
ASM inhibitor = Inhibitors of Secretory Acid Sphingomyelinase (S-ASM): qHTS. placental ASM, HMU-PC fluorogenic substrate, 60 min. 0.006% of 340,000 active. Potency, µM (top dose mostly 57.5 µM), for inactives: at the highest dose activity change, negative = inhibition, actives largely listed as inhibitors. AID 504937, 2011. Sphingomyelin phosphodiesterase (Homo sapiens), P17405; further: potency means the concentration at half of the fitted maximal effect
Target sequence (P17405 47-631 limits assumed): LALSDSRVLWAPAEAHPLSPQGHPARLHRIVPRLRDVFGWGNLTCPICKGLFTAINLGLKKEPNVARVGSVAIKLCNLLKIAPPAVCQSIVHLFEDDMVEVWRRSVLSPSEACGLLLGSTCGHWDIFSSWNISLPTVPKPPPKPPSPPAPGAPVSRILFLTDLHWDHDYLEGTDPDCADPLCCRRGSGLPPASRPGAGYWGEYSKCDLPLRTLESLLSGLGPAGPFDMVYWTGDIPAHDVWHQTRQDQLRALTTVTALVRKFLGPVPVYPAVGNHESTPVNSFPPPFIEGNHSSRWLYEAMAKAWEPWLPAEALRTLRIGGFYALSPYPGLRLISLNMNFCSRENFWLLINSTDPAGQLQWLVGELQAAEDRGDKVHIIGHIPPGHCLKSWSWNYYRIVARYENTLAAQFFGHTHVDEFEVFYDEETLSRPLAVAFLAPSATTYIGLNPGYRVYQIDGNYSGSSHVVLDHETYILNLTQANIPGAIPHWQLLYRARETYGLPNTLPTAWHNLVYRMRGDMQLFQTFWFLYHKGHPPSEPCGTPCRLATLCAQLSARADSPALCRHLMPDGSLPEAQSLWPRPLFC
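Human placenta-derived ASM preincubated with compound 10 min at room temperature, then reacted with 9 uM (final) fluorogenic HMU-PC substrate for 60 min at 37 C. Stop solution raises pH to 10; fluorescence read at Ex 386/Em 447 nm.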
* = called active by the depositor; i = inactive; u = inconclusive; x = no result shown; [ ] = another dose, or the depositor's remark. Unless noted, the call rests on the fitted dose curve; in most records, active means well fitted curve in the direction sought with a large enough effect; inconclusive means small, poorly fitted or top-dose-only effect, or another doubt; inactive means no such curve, though single readings can be large; an effect the other way counts as inactive or inconclusive.

SMILES	KB-3-1 tox	KB-V1 MDR tox	MCF10A rerep	SW480 rereplic	Giardia kill	ASM inhibitor
Cc1ccc(CSc2nc3ccc(NC(=O)CC(C)C)cc3s2)cc1	u	i	x	x	x	x
CC1(C)OC(=O)C2(Cc3cc(C(F)(F)F)ccc3N3CCCCC32)C(=O)O1 (configuration not stated)	i	u	x	x	-8.9	x
O=C(Cc1ccccc1)N/N=C/c1cccc([N+](=O)[O-])c1	i	u	u	20.9%	-10.8	0.5%
Cc1ccc(/C=C/C(=O)c2ccccc(=O)c2O)c(C)c1	16.4µM*	8.2µM*	u	u	9.5	-4.7%
Cc1ccc(-c2nn(-c3ccccc3)cc2NC(=O)CCl)cc1	8.2µM*	u	u	18.4µM*	10.1	-2.9%
COc1ccc([N+](=O)[O-])cc1COc1cc(C)cc2oc(=O)cc(-c3ccccc3)c12	20.6µM*	6.51µM*	11.6µM*	u	-5.7	-0.3%
Clc1ccc(COn2c(-c3ccccc3)nc3ccccc32)cc1	u	u	20.6µM*	u	-1.8	-15.2%
CCC(=O)N1CCCN(S(=O)(=O)c2ccc(C)cc2)C1c1ccc(OC)cc1 (configuration not stated)	i	u	u	-1.6%	16.9	2.2%
CC(C)(C)NC(=O)COC(=O)CNC(=O)C1CCCCC1	u	i	x	x	17.2	x
CC1CC(C)CN(S(=O)(=O)c2ccc(NC(=O)c3ccc(=O)[nH]c3)cc2)C1 (configuration not stated)	4.61µM*	i	5.8µM*	u	-4.1	-0.2%
Cc1ccc(C)c(CSc2nnc(-c3ccccn3)n2N)c1	i	i	u	u	-11.1	3.3%
COc1ccc(OC)c(NC(=O)CSC2=Nc3ccccc3C3=NC(CC(=O)NCc4ccc5c(c4)OCO5)C(=O)N23)c1 (configuration not stated)	i	i	x	x	x	x
FC(F)(F)c1cc(-c2ccc(Cl)cc2)nc(NCc2cccnc2)n1	i	u	16.4µM*	u	-22.0	6.2%
Clc1cccc(CNc2ccn3nc(-c4ccccc4Cl)cc3n2)c1	i	i	x	x	x	x
O=[N+]([O-])c1ccc(Nc2nc(NCCN3CCOCC3)nc(Nc3ccc(I)cc3)n2)cc1	u	i	x	x	x	x
CC1=CC(C)(C)N(S(=O)(=O)c2ccc(F)cc2)c2ccccc21	i	i	u	20.6µM*	13.1	-2.4%
Cc1ccc(N2CCN(C3=NC(=O)C(Cc4ccccc4)S3)CC2)cc1 (configuration not stated)	i	u	-3.1%	1.4%	4.2	-2.9%
Fc1ccc(C2=NN(c3ccccc3)C(c3ccco3)C2)cc1 (configuration not stated)	i	i	u	6.51µM*	5.3	i
CCOC(=O)/C(C#N)=C/Nc1cc(C(=O)OCC)cc2c(OC)c(OC)ccc12	i	i	2.59µM*	23.1µM*	15.0	200.3%
Cc1cccc2sc(NC(=O)C3CC3)nc12	i	i	u	1.2%	-2.7	-0.4%
Cn1c(=O)c2cc(S(=O)(=O)NCCC(=O)N3CC=C(c4ccccc4)CC3)ccc2n(C)c1=O	i	23.1µM*	-12.1%	-0.5%	-12.2	-1.9%
COc1ccc(/C=C(\C#N)c2nc(-c3cc4c(ccc5ccccc54)oc3=O)cs2)cc1O	x	x	x	x	-14.1	x
CCC(=O)/C=C1\Sc2ccc(OC)cc2N1CC	u	14.6µM*	23.3%	-3.9%	-2.0	-3.1%
COc1cc(-c2nc(Cn3nnc(C(=O)Nc4ccccc4)c3C)c(C)o2)cc(OC)c1OC	i	i	x	x	x	x
Cn1cc(C(=O)N/N=C/c2ccc3c(c2)OCO3)c2ccccc21	8.2µM*	u	u	u	-5.2	-1.9%
SMILES	KB-3-1 tox	KB-V1 MDR tox	MCF10A rerep	SW480 rereplic	Giardia kill	ASM inhibitor
CC(C)OC(=O)c1c(-c2ccccc2)c(-c2ccccc2)nn(C)c1=O	i	i	x	x	-19.8	x
COc1ccc(N(CC(=O)Nc2cccc(Cl)c2C)S(=O)(=O)c2c(C)nn(C)c2C)cc1	i	i	x	x	x	x
O=C(COC(=O)/C=C/c1ccccc1)Nc1cc(C(F)(F)F)ccc1N1CCOCC1	i	i	-7.9%	4.5%	-13.6	1.7%
Cc1c(NC(=O)c2cccs2)cccc1-c1nc2cc(Cl)ccc2o1	i	i	x	x	x	x
COc1cc(/C=C2\SC(=S)N(CCC(=O)N3CCCCC3)C2=O)cc(OC)c1OC	u	u	20.6µM*	u	1.3	u
CCOc1cc(C2C(C#N)=C(N)OC(C)=C2C(C)=O)c(Br)c(Br)c1OC(C)C (configuration not stated)	u	14.6µM*	16.4µM*	8.2µM*	-2.4	-2.8%
Cc1ccc2occ(CC(=O)N3CCN(c4cccc(Cl)c4)CC3)c2c1	i	i	x	x	x	x
COC(=O)c1c(NC(=O)c2ccccc2N(C)S(=O)(=O)c2ccccc2)sc2c1CCCC2	4.61µM*	6.51µM*	u	11.6µM*	-5.1	8.3%
COc1cc(/C=N/n2cnc3c(sc4nc(C)cc(C)c43)c2=O)ccc1O	i	i	0.0%	u	-10.9	-3.1%
CCc1ccc(S(=O)(=O)Nc2cc(SCC(=O)O)c(O)c3ccccc23)cc1	u	u	u	u	-6.9	u
NC(=O)c1cc(Br)cc2c3c([nH]c12)CCCC3	8.2µM*	16.4µM*	u	u	-10.6	-10.8%
COc1cc(Cn2c(=O)sc3ccccc32)ccc1OC(C)C	i	i	x	x	x	x
CCOC(=O)CSc1ccc(-c2nc3cc(C)c(C)cc3[nH]2)cn1	i	i	0.6%	-7.0%	-20.8	-21.2%
Cc1ccc(NC(=S)NC2CCN(Cc3ccccc3)CC2)cc1	i	u	6.3%	-1.9%	20.4	2.3%
COc1ccc(CSCC(=O)Nc2ccccc2SC)cc1	u	18.4µM*	u	u	-17.4	-3.2%
Cc1cccc(N(C)C(CNS(=O)(=O)c2ccccc2)c2ccccc2)c1 (configuration not stated)	i	u	x	x	x	x
CCCN1CCCc2cc(CN)ccc21	i	i	13µM*	u	3.4	115.1%
